The values below come from the supplement of paper PMC10849652.

Experiment in all cases: log2 fold change, soluble protein after heating vs DMSO (PISA); higher = thermal stabilisation; K562 lysate, 10 uM; active = over 0.2 and 3.5 SD of the protein, either way, in both replicates (recomputed)
Compound in one assay: Cc1cn(-c2cc(NC(=O)c3ccc(C)c(Nc4nccc(-c5cccnc5)n4)c3)cc(C(F)(F)F)c2)cn1 [nilotinib]
The essentials: (§1)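 Quantification was by TMTpro 16plex LC-MS/MS with equalised channel sums, applied to the supernatant after 21,000xg for 90 min. Samples were crude K562 extract at 1 mg/mL protein in PBS pH 7.4 with 1 mM MgCl2, treated with 10 μM compound for 30 min, heated for 3 min across 48°C-58°C, pooled and brought to 0.5% NP-40 at 4°C. Values are log-two fold changes in thermal stability relative to solvent controls, from duplicates.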

Compound in assay [1]: Cc1nc(Nc2n[nH]c3c2CN(C(=O)N[C@H](CN(C)C)c2ccccc2)C3(C)C)c2sccc2n1
The essentials: as §1

Compound in a further assay: Cc1nc(Nc2ncc(C(=O)Nc3c(C)cccc3Cl)s2)cc(N2CCN(CCO)CC2)n1 [dasatinib]
The essentials: as §1

Compound in assay [2]: Cc1ncc(-c2ccnc(Nc3ccc(S(C)(=O)=O)cc3)n2)n1C(C)C
The procedure, abridged:
as §1

Compound in assay [3]: Cn1cc(-c2ccc3c(c2)CCN3C(=O)Cc2cccc(C(F)(F)F)c2)c2c(N)ncnc21
The procedure, abridged: as §1

Compound in another assay: Cn1cc(CNCC2CCN(c3ncc(C(=O)NO)cn3)CC2)c2ccccc21 [quisinostat]
The essentials:
as §1

Compound in a further assay: Cn1cncc1[C@@](N)(c1ccc(Cl)cc1)c1ccc2c(c1)c(-c1cccc(Cl)c1)cc(=O)n2C [tipifarnib]
The procedure, abridged:
as §1

Compound in assay [4]: NC(=O)Nc1cc(-c2cccc(F)c2)sc1C(=O)N[C@H]1CCCNC1
The essentials: as §1

Compound in assay [5]: NC(=O)c1cnc(N[C@@H]2CCCC[C@@H]2N)nc1Nc1cccc(-n2nccn2)c1
The essentials:
as §1

Compound in assay [6]: NC1(c2ccc(-c3nc4ccn5c(=O)[nH]nc5c4cc3-c3ccccc3)cc2)CCC1
The essentials:
as §1

About 8,800 targets were measured; listed, in parts, are those with a hit and a random draw of the rest. About 0.5% of all pairs of compound and target were hits. A number with no mark means an inactive call.

Chain of UniProt P51790 (P51790 whole entry, looked up): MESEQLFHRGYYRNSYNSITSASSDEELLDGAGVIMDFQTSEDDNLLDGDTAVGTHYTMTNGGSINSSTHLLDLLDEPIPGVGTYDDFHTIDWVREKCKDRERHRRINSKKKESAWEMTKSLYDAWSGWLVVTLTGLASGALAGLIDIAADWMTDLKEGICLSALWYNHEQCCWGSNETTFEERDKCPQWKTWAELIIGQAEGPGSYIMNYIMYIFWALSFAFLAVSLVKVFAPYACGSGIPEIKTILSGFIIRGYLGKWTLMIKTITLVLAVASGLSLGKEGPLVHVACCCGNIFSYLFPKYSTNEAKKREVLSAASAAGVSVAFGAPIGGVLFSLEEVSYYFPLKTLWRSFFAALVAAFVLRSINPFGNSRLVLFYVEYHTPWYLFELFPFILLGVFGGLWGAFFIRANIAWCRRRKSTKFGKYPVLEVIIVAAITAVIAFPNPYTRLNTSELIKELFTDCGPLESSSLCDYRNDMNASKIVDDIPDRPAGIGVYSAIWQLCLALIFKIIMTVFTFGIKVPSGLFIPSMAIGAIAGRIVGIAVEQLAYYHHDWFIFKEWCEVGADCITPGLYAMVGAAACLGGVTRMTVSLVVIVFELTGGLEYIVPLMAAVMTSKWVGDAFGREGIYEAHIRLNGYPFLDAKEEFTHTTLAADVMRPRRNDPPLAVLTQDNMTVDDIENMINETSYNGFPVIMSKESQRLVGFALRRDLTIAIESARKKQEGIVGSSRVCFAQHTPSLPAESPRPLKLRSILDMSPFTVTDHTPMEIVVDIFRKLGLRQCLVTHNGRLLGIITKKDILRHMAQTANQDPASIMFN
Chain of UniProt Q9Y6M4 (Q9Y6M4 whole entry, looked up): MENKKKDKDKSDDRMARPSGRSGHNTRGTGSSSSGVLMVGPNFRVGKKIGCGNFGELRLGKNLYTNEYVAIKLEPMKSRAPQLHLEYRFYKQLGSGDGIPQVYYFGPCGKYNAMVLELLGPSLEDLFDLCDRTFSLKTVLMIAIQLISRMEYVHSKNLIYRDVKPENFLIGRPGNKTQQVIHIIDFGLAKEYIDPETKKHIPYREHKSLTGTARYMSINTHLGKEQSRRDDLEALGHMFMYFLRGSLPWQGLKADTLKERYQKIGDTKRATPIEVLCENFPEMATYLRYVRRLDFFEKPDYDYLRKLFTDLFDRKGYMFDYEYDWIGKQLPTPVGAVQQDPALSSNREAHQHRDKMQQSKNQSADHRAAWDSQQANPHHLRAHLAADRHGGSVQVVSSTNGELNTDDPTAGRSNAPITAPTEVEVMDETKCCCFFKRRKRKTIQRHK
Chain of UniProt P57737 (P57737 whole entry, looked up): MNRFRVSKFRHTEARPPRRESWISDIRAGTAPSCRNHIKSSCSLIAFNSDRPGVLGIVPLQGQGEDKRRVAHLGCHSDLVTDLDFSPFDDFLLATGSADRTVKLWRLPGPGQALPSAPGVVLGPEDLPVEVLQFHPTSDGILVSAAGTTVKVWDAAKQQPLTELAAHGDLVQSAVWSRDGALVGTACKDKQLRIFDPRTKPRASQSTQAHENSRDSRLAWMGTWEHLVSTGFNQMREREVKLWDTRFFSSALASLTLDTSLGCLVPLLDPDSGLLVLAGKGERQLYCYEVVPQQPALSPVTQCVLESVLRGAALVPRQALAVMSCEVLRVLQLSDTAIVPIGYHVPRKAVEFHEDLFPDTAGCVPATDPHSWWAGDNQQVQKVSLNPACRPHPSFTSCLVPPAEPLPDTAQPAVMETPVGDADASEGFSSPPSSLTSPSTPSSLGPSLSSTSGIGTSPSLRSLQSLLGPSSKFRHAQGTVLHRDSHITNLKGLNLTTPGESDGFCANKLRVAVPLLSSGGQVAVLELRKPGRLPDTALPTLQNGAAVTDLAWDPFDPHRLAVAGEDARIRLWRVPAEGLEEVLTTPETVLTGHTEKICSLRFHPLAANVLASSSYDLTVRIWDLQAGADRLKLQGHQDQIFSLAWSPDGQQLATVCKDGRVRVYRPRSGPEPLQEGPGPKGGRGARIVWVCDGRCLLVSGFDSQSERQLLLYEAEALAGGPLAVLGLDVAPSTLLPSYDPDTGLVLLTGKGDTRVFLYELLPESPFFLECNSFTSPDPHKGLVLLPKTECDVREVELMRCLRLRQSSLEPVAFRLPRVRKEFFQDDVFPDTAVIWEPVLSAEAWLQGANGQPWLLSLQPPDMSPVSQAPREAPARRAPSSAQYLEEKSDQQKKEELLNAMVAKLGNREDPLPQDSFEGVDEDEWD
Chain of UniProt Q5RI15 (Q5RI15 whole entry, looked up): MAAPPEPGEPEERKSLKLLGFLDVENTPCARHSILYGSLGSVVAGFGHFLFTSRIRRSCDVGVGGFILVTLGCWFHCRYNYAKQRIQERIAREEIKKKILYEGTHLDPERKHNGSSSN
Chain of UniProt P31146 (P31146 whole entry, looked up): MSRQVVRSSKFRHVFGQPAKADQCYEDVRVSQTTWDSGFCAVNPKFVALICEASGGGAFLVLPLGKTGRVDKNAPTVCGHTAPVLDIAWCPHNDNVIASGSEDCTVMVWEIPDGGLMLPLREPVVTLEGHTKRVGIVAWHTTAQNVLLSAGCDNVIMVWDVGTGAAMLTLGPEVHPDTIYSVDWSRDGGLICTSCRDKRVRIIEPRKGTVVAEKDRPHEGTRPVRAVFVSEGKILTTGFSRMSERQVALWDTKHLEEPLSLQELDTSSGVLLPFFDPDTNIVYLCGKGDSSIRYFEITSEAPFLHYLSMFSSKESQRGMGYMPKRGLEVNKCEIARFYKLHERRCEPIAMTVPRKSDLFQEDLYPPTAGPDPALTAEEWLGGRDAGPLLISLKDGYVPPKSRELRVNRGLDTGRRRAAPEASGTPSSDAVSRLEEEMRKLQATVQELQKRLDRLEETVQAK
Chain of UniProt P50416 (P50416 whole entry, looked up): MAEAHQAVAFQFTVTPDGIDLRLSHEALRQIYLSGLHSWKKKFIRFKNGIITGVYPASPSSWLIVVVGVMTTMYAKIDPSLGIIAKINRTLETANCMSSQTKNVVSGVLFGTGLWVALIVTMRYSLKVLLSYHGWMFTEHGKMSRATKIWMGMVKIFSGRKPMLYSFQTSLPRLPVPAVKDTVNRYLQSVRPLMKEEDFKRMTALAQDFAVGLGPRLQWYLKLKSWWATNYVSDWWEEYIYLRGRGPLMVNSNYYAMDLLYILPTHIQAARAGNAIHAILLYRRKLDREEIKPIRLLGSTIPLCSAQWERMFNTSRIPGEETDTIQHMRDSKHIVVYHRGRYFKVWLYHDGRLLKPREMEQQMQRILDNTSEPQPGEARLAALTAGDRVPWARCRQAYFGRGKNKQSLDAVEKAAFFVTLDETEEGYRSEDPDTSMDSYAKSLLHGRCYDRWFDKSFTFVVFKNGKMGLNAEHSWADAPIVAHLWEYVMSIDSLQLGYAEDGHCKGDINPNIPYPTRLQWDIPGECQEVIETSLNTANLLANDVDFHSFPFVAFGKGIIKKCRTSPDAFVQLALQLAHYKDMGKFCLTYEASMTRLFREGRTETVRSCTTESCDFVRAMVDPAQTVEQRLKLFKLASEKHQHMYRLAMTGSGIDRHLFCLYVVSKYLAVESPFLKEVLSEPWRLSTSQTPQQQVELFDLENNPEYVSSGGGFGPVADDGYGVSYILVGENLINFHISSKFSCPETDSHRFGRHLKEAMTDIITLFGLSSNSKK
Chain of UniProt Q9NPI6 (Q9NPI6 whole entry, looked up): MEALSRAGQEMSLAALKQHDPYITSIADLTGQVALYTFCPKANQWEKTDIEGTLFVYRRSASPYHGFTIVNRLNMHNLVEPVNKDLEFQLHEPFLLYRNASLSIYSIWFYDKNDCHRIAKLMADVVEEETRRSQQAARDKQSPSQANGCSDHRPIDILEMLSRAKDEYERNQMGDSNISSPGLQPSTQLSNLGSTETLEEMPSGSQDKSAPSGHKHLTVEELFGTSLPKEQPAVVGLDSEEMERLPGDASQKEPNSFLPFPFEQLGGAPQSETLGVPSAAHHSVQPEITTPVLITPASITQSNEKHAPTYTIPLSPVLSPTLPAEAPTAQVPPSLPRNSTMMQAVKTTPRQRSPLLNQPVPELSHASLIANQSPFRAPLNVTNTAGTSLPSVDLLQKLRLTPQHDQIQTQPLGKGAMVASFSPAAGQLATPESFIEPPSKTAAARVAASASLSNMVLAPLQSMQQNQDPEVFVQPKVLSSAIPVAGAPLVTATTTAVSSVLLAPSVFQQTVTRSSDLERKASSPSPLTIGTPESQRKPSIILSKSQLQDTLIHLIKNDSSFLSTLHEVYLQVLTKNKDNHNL
Chain of UniProt P83436 (P83436 whole entry, looked up): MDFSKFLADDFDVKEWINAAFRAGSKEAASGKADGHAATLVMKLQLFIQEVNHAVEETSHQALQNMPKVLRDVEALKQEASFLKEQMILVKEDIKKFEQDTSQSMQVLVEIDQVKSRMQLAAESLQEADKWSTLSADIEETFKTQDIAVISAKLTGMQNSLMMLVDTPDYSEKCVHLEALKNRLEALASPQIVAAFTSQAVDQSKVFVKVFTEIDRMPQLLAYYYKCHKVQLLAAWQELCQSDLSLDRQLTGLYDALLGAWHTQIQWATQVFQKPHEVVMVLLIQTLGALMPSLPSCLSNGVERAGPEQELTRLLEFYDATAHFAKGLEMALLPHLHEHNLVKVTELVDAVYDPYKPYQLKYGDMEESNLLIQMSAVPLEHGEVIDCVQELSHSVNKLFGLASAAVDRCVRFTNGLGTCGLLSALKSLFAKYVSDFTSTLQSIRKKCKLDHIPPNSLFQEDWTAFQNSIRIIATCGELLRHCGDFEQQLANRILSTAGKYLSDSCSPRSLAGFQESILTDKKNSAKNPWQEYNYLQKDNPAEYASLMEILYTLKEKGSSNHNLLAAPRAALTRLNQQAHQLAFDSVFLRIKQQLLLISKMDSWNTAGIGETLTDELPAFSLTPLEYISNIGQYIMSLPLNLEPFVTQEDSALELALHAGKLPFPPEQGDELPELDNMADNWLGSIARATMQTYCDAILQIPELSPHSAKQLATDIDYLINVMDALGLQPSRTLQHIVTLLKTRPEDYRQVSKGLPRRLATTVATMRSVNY

In the case of CLCN3 (UniProt P51790), the log2 fold change with nilotinib was 0.15; in assay [1], -0.043; with dasatinib, -0.033; in [2], 0.117; in assay [3] it was 0.046; with quisinostat it was 0.056. The log2 fold change with tipifarnib is -0.097; in assay [4], -0.064; in assay [5], -0.002; in [6], 0.071.
For the target CLPB isoform 2 (UniProt Q9H078), the log2 fold change in the assay with nilotinib is -0.011; in assay [1], -0.003; with dasatinib it was 0.076; in [2], -0.03; in [3], 0.018; with quisinostat, 0.008. In addition, the log2 fold change in the assay with tipifarnib is -0.004; in assay [4], 0.005; in [5] it was 0.031; in assay [6] it was -0.016.
Regarding CYP24A1 (UniProt Q07973), the log2 fold change was 0.036 in the assay with nilotinib; -0.029 in assay [1]; -0.049 with dasatinib; 0.015 in assay [2]; 0.008 in assay [3]; -0.33 with quisinostat. Also, the log2 fold change was -0.018 in the assay with tipifarnib, 0.04 in assay [4], 0.068 in assay [5] and -0.161 in assay [6].
CORO1A (UniProt P31146): the log2 fold change is 0.003 in the assay with nilotinib; -0.012 in [1]; -0.146 with dasatinib; 0.022 in [2]; 0.034 in assay [3]; -0.028 with quisinostat. The log2 fold change in the assay with tipifarnib is 0.032; in assay [4], -0.015; in assay [5] it was -0.017; in assay [6], -0.026.
On to DCP1A (UniProt Q9NPI6), for which the log2 fold change was 0.022 with nilotinib; 0.117 in [1]; -0.052 with dasatinib; -0.023 in [2]; -0.001 in assay [3]; -0.042 with quisinostat. For the same target, the log2 fold change is 0.039 with tipifarnib, 0.008 in [4], -0.041 in assay [5] and -0.03 in [6].
As for CORO7 isoform 3 (UniProt P57737), the log2 fold change in the assay with nilotinib is -0.006; in assay [1], 0.003; in the assay with dasatinib, -0.032; in assay [2] it was 0.01; in assay [3] it was 0.019; with quisinostat, -0.026. The log2 fold change with tipifarnib is 0.005; in assay [4], 0.012; in [5], -0.016; in assay [6], -0.013.
In the case of CPT1A (UniProt P50416), the log2 fold change is -0.012 in the assay with nilotinib; 0.049 in assay [1]; 0.015 with dasatinib; -0.022 in assay [2]; 0.008 in assay [3]; 0.308 (active) with quisinostat. The log2 fold change in the assay with tipifarnib is 0.056; in assay [4], -0.09; in [5], -0.028; in assay [6] it was -0.038.
With CSNK1G3 (UniProt Q9Y6M4), the log2 fold change is -0.029 in the assay with nilotinib; 0.428 (active) in assay [1]; 0.002 with dasatinib; 0.388 (active) in assay [2]; 0.014 in assay [3]; -0.067 with quisinostat. The log2 fold change with tipifarnib was 0.001; in assay [4], 0.397 (active); in assay [5], 0; in [6], 0.086.
Take CLCN3 isoform 2 (UniProt P51790): the log2 fold change with nilotinib is 0.017; in assay [1], -0.018; with dasatinib it was -0.012; in assay [2] it was 0.006; in assay [3], -0.008; in the assay with quisinostat, 0.01. In addition, the log2 fold change with tipifarnib was -0.012; in assay [4] it was 0.04; in assay [5], 0.022; in assay [6], 0.024.
Regarding COG7 (UniProt P83436), the log2 fold change with nilotinib is 0.02; in assay [1] it was 0.007; in the assay with dasatinib, -0.089; in [2], 0.011; in [3] it was 0.024; in the assay with quisinostat, 0. The log2 fold change is -0.001 with tipifarnib, 0.033 in [4], -0.019 in [5] and 0.001 in assay [6].
Consider CLASP1 (UniProt Q7Z460), for which the log2 fold change with nilotinib was -0.015; in assay [1], 0.021; in the assay with dasatinib, -0.097; in [2] it was 0.013; in assay [3], 0.016; with quisinostat, -0.085. Also, the log2 fold change is -0.051 in the assay with tipifarnib, -0.022 in assay [4], 0.012 in assay [5] and -0.018 in assay [6].
As to DMAC2L (UniProt Q99766), the log2 fold change was -0.021 in the assay with nilotinib; 0.001 in assay [1]; 0.059 with dasatinib; -0.04 in assay [2]; -0.009 in [3]; 0.012 with quisinostat. Besides, the log2 fold change in the assay with tipifarnib is -0.017; in assay [4] it was -0.032; in assay [5], -0.006; in assay [6] it was 0.111.
COX20 isoform 2 (UniProt Q5RI15): the log2 fold change is 0.051 with nilotinib; -0.023 in [1]; 0.07 in the assay with dasatinib; -0.024 in [2]; 0.013 in [3]; -0.017 with quisinostat. Also, the log2 fold change with tipifarnib was 0.117; in assay [4] it was -0.026; in assay [5], -0.058; in [6] it was -0.03.
Regarding CSPP1 (UniProt Q1MSJ5), the log2 fold change with nilotinib is -0.105; in [1] it was -0.014; in the assay with dasatinib, 0.046; in assay [2] it was 0.011; in assay [3] it was -0.062; with quisinostat it was 0.026. Also, the log2 fold change in the assay with tipifarnib was 0.078; in assay [4] it was 0.015; in [5] it was -0.227; in [6] it was 0.011.
As for COG2 (UniProt Q14746), the log2 fold change with nilotinib is 0.024; in [1] it was 0.008; with dasatinib it was -0.024; in assay [2] it was 0.096; in assay [3], -0.002; in the assay with quisinostat, -0.029. In addition, the log2 fold change is -0.06 in the assay with tipifarnib, 0.055 in [4], 0.001 in assay [5] and 0.009 in assay [6].
